Rows were chosen to be rich in hits. Some 3% of all compounds tested hit in one or more screens of this group.
LDHA block: blocks human lactate dehydrogenase A | activity change, % (values are at about 110 or 230 µM) | hit rate 0.15% among 480,000 | purified LDHA, NADH/diaphorase-resazurin fluorescence; stronger effect = lower value | P00338 | AID 1347041; in the data active = activity change below about -30%; inconclusive = mostly about -25% to -30%;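 note: plate controls were DMSO wells for no effect and wells without enzyme for full effect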
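Resorufin fluorescence (ex540/em590), read at 0 and 20 min after diaphorase/resazurin addition, reports the NADH left after a 5 min room-temperature reaction of 2 nM human LDH5 with 0.06 mM NADH and 0.2 mM pyruvate.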
ClpP mod: qHTS Assay for Activators of ClpP | ATP-dependent Clp protease proteolytic subunit (Bacillus subtilis (strain 168)), P80244 | purified B. subtilis ClpP, FRET peptide cleavage, 20 min | Potency, µM (top dose mostly 57.5 µM), for inactives: top-dose activity change, negative = active | hit rate 1.9% among 340,000 | AID 651965, 2013; active = well fitted falling curve with a large enough effect; inconclusive = small, poorly fitted or top-dose-only effect; inactive = no such curve, though single readings can be large or run the other way; note: potency is the fitted concentration of half-maximal effect; the source files actives as falling curves though it sought activators and does not explain the sign; nearly all actives have a fitted effect of over 65% in size
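FRET quenching reversal measured ClpP activation: 10 microg/mL B. subtilis ClpP at pH 8 with the FRET-FV decapeptide, read at 430 nm after 320 nm excitation. The 20-min minus 0-min signal was scaled between DMSO/no-enzyme wells and ADEP (5.8 microM final).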
12-LOX inh: ALOX12 (human) lipoxygenase inhibition. P18054. purified 12hLO, xylenol orange hydroperoxide absorbance. Potency, µM (titrated, usually from 108 µM), without a hit: at the highest dose activity change, negative = inhibition, usual class: inhibitors. hit rate 1.1% among 580,000. AID 1671190; active = well fitted inhibition curve with a large enough effect; inconclusive = small, poorly fitted or top-dose-only effect, or another doubt; inactive = no such curve, though single readings can be large or run the other way; note: potency is the fitted concentration of half-maximal effect; % is set by controls: 0 for no effect and ±100 for the full control effect
Target sequence (P18054 whole entry, looked up): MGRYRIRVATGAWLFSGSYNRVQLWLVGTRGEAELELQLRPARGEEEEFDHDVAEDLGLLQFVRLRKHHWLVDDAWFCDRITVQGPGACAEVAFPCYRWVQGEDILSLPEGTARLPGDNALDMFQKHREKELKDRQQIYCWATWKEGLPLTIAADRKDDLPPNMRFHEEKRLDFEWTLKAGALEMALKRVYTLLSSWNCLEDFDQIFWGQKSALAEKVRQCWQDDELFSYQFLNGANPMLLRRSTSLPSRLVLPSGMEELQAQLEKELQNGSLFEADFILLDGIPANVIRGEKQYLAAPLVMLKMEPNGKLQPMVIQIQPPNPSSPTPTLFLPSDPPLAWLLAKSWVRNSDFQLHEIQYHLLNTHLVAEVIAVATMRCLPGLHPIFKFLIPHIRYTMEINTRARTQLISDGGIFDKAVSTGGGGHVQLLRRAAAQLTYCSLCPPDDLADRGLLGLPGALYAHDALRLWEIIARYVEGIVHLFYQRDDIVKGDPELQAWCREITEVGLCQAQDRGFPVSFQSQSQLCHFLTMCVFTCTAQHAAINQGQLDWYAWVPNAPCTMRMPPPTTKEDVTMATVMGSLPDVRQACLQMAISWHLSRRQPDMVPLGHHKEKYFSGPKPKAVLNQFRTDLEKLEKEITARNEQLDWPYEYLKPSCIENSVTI
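Purified human 12hLO at 150 nM in 25 mM Hepes, 0.01% Triton X-100, pH 7.0, preincubated 15 min at room temperature with compound. Reaction started with 40 uM arachidonic acid, 30 min at room temperature. Hydroperoxide measured by Fe-xylenol orange, 573/405 nm absorbance ratio.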
KCNH2 WT inh: blocks the wildtype human KCNH2 potassium channel | U2OS, BacMam KCNH2, thallium flux FluxOr; stronger effect = lower value | Q12809 | hit rate 0.37% among 340,000 | activity change, % at 1.84 µM;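 active = maximum activity change below -70%; inconclusive = maximum activity change between -70% and -50%; inactive = maximum activity change above -50%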; note: % is set by controls: 0 for no effect and ±100 for the full control effect
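U2OS cells transduced with wild-type KCNH2 virus are loaded with FluxOr dye for 45 min, and thallium flux is measured in kinetic reads before and after stimulation buffer. Rate constants are normalized to DMSO controls.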
KCNH2 3.1 block: inhibitors of human KCNH2 3.1 potassium channel isoform. AID 720553. activity change, % (tested at about 1.8 µM). U2OS KCNH2 3.1, thallium flux FluxOr; stronger effect = lower value. hit rate 0.95% among 340,000;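 active = maximum activity change below -70%; inconclusive = maximum activity change from -70% to -50%; inactive = maximum activity change above -50%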;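 note: thallium influx rate constant from kinetic fluorescence after stimulation buffer; % is set by controls: 0 for no effect and ±100 for the full control effect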
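FluxOr-based Tl+ influx in U2OS cells transduced with KCNH2 3.1 virus; rate constants normalized to DMSO controls.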
BCR signal inh: chronic active BCR signaling inhibition; ABC-DLBCL IkBa-CBG/CBR reporter, luminescence ratio, 4 h; Potency, µM (highest dose often 46.1 µM), inactives show top-dose activity change, negative = inhibition, hits mostly inhibitors; hit rate 0.05% among 340,000; AID 493014; active = well fitted inhibition curve with a large enough effect in the signal ratio, with a control signal flat, not every such curve was filed as active; inconclusive = small, poorly fitted or top-dose-only effect, or effect the other way, or a change in a side signal; the % refers to the signal ratio;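 note: potency is the fitted concentration of half-maximal effect; plate controls were basal doxycycline-induced cells for no effect and cells given 10 µM MG132 for full effect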
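Compounds up to 46 uM were incubated four hours with TMD8 cells whose green CBG68 luciferase is fused to IkappaBalpha; red CBR luminescence normalised the signal, and concentration-effect curves were fitted to fusion, red and ratio data.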
The depositor's hits bear a star; ? = inconclusive; / = not tested or not shown; ! = not confirmed by another sample; [ ] = remark or other dose.

SMILES	LDHA block	ClpP mod	12-LOX inh	KCNH2 WT inh	KCNH2 3.1 block	BCR signal inh
COc1ccc(-c2cn3cccnc3n2)cc1NC(=O)CC(C)C	-4	28µM*	13%	8	-2	2%
CCCNC(=O)NNC(=O)c1cc(-c2ccc(Cl)cc2)nc2ccccc12	9	/	-12%	/	/	/
Fc1cccc(F)c1CN1CCN(c2ncccn2)CC1	5	-1%	-9%	-21	1	-4%
CC(C)NNC(=O)c1ccccc1	-10	/	17%	/	/	/
COc1ccc(CCNC(=O)CSc2nnc(C(C)N(C)C)n2Cc2ccccc2)cc1OC (stereo not drawn)	-5	/	9%	-30	-71*	-5%
Clc1nnc(NC2CCCCC2)c(Cl)c1Cl	-9	0%	-1%	11	-77*	/
NC(=S)N/N=C1\CC(c2ccc3c(c2)OCCCO3)Oc2ccc(F)cc21 (stereo not drawn)	-6	/	6.3µM*	21	-19	18µM*
COc1cc2nc(N(CCCN(C)C)C(=O)c3ccc(C(=O)c4ccccc4)cc3)sc2cc1OC	-7	0%	?	27	15	11%
Cc1cccn2cc(-c3ccccc3)nc12	-7	10µM*	40%	-10	3	-3%
OCc1ccnc2c(O)cccc12	13	-3%	-19%	0	2	6.3µM*
N#Cc1c(NCCCO)nc(-c2ccco2)c2c1CCCC2	3	28µM*	?	0	-12	22%
CC(C)CC(=O)NC1CCN(c2cnn(Cc3ccccc3)c(=O)c2)CC1	/	/	9%	/	/	/
O=C(NC(=S)Nc1ccc(CN2CCCCC2)cc1)c1cccc(OCc2ccccc2)c1	0	/	32µM*	43	?	-2%
COc1ccc(CCNC(=O)COc2ccc(-c3ccc(C#N)cc3)cc2)cc1	-5	?	-15%	3	-4	-3%
CCOc1ccc(NC(=O)CCCn2c(=O)c3cccn3c3ccccc32)cc1	-31*	/	17%	/	/	/
c1ccc(-n2nnnc2SCc2cn3cccnc3n2)cc1	-10	25µM*	9%	5	13	1%
COC(=O)c1ccc(NC(=O)CN(C2CCCCC2)S(C)(=O)=O)cc1	-1	0.71µM*	23%	-10	19	12%
N#Cc1nc(-c2ccccc2)oc1NCc1ccc2c(c1)OCO2	1	/	-9%	/	/	/
CCOc1ccc(-n2c(CCc3ccccc3)n[nH]c2=S)cc1	-4	-8%	?	6	-1	?
CC1CCN(CCNC(=O)c2ccc(Cn3c(SCc4ccccc4)nc4cccnc43)cc2)CC1	-9	16µM*	-10%	/	/	/
Cc1ccc(N2C(=O)C3CCC(C)(C2=O)C3(C)C)cc1 (stereo not drawn)	-4	?	1%	-1	-77*	?
O=S(=O)(NC[C@H]1O[C@@H](CO)[C@@H](O)[C@H]1N1CCCC1)c1cccs1	/	/	16µM*	/	/	/
N=c1sccn1CC(=O)N1N=C(c2ccc(Cl)cc2)CC1c1ccco1 (stereo not drawn)	0	/	-20%	14	-86*	-3%
ON(Cc1c(F)cccc1Cl)Cc1c(F)cccc1Cl	-3	0%	15%	1	-114*	0%
COc1cccc(C(=O)Nc2cccc(NC(=O)c3ccccc3Cl)c2)c1	-13	1%	8%	-3	5	?
SMILES	LDHA block	ClpP mod	12-LOX inh	KCNH2 WT inh	KCNH2 3.1 block	BCR signal inh
CC(NC(=O)c1ccccc1NS(C)(=O)=O)c1ccccc1 (stereo not drawn)	-3	16µM*	2%	-3	-1	-1%
O=C1CCCC2=C1C(c1ccccc1F)n1nnnc1N2 (stereo not drawn)	0	/	-8%	/	/	/
CCC1CCCCN1CCCNC(=O)c1ccc(/C=C2/Sc3ccccc3NC2=O)cc1 (stereo not drawn)	-12	0%	?	?	-96*	?
Cc1ccc(NS(=O)(=O)c2ccc3[nH]c(=O)oc3c2)c(C)c1	-1	-2%	50µM*!	3	-4	1%
CCN(CC)S(=O)(=O)c1ccc(-c2nc(C#N)c(N(C)Cc3ccccc3)o2)cc1	6	/	4%	/	/	/
S=c1[nH]nc(-c2ccc(Cl)cc2)n1/N=C/C=C/c1ccco1	1	/	14µM*	-2	-8	13%
COc1cc(N=c2ssnc2Cl)c(OC)cc1Cl	4	1%	2.5µM*!	11	4	?
NC(=S)N/N=C/c1cccc(Cl)c1	-3	/	-64%	/	/	/
COc1ccc(C2C=C(c3ccc(F)cc3)Nc3nnnn32)cc1OCc1ccccc1 (stereo not drawn)	16	/	-25%	/	/	/
COc1ccc(NC(=O)C2CCN(C(=O)[C@@H]3Cc4ccccc4CN3)CC2)cc1	-7	-1%	-15%	16	-114*	12%
N=c1c2c(-c3ccccc3)c(-c3ccccc3)oc2ncn1CCCN1CCOCC1	-6	?	-46%	-12	-46	?
CCOc1ccccc1CN1CCC2(CCN(Cc3ccc(F)cc3)CC2)Oc2ccccc21	/	/	32µM*	/	/	/
CC(=O)c1c(C)nn(CC(=O)NCc2c(C)ncc3c2CCNC3)c1C	/	/	-16%	/	/	/
C=CC[N+]1(CC#CCOC(c2ccccc2)c2ccccc2)CCCCC1	1	/	25%	/	/	/
CC(Oc1cccc(Br)c1)C(=O)NNC(=O)CCS(=O)(=O)c1ccccc1 (stereo not drawn)	-1	2%	0%	-6	-102*	0%
Cc1ccc2c(c1)N(C(=O)CCC(=O)NCCCN1CCOCC1)CCO2	-1	-1%	3%	-4	-128*	-5%
Cc1ccccc1C(=O)Nc1cccc(NC(=O)c2cccnc2)c1	-6	/	-4%	-78*	-12	?
O=C(O)COc1ccc2nsnc2c1Cl	-5	14µM*	0%	5	-8	0%
CC(=O)N1C(=O)c2cccc3cccc(c23)C(=O)N1C(C)=O	-4	25µM*	/	-8	2	?
Clc1ccc(-c2cnc([C@@H]3COCCN3Cc3cnc[nH]3)[nH]2)cc1	/	/	40%[176 µM]	/	/	/
CCOc1ccc2[nH]c(=O)c(CN(CCc3ccccc3)C(=O)N3CCOCC3)cc2c1	1	3%	-9%	3	-7	6%
CC(C)c1ccc(C(CNC(=O)c2cc(-c3cccs3)on2)N2CCOCC2)cc1 (stereo not drawn)	10	/	-19%	/	/	/
O=C(NCC(c1cccs1)N1CCCC1)c1cc2ccccc2oc1=O (stereo not drawn)	-3	/	?	/	/	/
CSc1cccc(CN2CCC(CO)(Cc3ccccc3)CC2)c1	-4	/	-8%	1	-17	1%
CSCCCNC(=S)Nc1cc(F)ccc1C	-9	/	?	/	/	/
